Results reported in PubChem BioAssay (NCATS).
Results filed as inconclusive are left out. Active and inactive are the calls of the source. Unless noted, calls come from the whole dose curve.

Tests used:
[1] = qHTS for Inhibitors of the Functional Ribonucleoprotein Complex (vRNP) of Lassa (LASV) Arenavirus: LASV Primary Screen - GLuc reporter signal (AID 1347082; calls by dose curve; tested in HEK293 reporter line; note: series mostly up to about 57 µM; nearly all actives have a fitted effect of over 60% in size)
[2] = qHTS for Inhibitors of the Functional Ribonucleoprotein Complex (vRNP) of Lassa (LASV) Arenavirus: Viability assay - alamar blue signal for LASV Primary Screen (AID 1347083; calls by dose curve; tested in HEK293 reporter line; note: nearly all actives have a fitted effect of over 80% in size; note: potency is the fitted concentration of half-maximal effect; for activity change, negative = reduced viability: series mostly up to about 57 µM)
[3] = qHTS for Inhibitors of the Functional Ribonucleoprotein Complex (vRNP) of Lymphocytic Choriomeningitis Arenaviruses (LCMV): Viability assay - alamar blue signal for LCMV Primary Screen (AID 1347085; calls by dose curve; tested in HEK293 reporter line; note: nearly all actives have a fitted effect of over 80% in size; note: potency is the fitted concentration of half-maximal effect; for activity change, negative = lower viability: series mostly up to about 57 µM)
[4] = target: Nucleoprotein (Lymphocytic choriomeningitis virus (strain Armstrong)) (UniProt P09992); assay: qHTS for Inhibitors of the Functional Ribonucleoprotein Complex (vRNP) of Lymphocytic Choriomeningitis Arenaviruses (LCMV): LCMV Primary Screen - GLuc reporter signal (AID 1347086); note: series mostly up to about 57 µM; nearly all actives have a fitted effect of over 70% in size
% is set by controls: 0 for no effect and ±100 for the full control effect.

Chain of Nucleoprotein (Lymphocytic choriomeningitis virus (strain Armstrong)) (P09992 whole entry, looked up): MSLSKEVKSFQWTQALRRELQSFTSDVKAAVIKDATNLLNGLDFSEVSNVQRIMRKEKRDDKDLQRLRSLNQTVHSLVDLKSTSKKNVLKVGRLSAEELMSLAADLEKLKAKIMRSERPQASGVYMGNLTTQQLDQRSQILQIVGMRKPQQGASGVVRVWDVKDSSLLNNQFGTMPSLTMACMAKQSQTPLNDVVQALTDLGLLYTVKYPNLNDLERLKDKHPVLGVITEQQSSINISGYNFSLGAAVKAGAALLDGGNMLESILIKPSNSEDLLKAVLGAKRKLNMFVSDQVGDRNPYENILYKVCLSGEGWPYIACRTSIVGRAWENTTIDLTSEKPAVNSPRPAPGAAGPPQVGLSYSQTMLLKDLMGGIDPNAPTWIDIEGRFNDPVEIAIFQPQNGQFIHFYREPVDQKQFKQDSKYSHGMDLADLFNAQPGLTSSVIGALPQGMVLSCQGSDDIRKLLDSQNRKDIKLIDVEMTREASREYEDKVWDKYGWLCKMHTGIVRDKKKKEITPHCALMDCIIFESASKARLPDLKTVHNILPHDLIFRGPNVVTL

C[C@]12CCC(=O)C=C1[C@@H]1C[C@@H]1[C@H]1[C@@H]3[C@@H]4C[C@@H]4[C@@]4(CCC(=O)O4)[C@@]3(C)CC[C@@H]12
inactive: Potency [1] | Potency [2] | Potency [3] | Potency [4]

NC(=O)NNc1ccccc1
inactive: Potency [1] | Potency [2] | Potency [3] | Potency [4]

COc1cccc2c1C(=O)c1c(O)c3c(c(O)c1C2=O)C[C@@](O)(C(=O)CO)C[C@@H]3O[C@H]1C[C@H](N)[C@H](O[C@@H]2CCCCO2)[C@H](C)O1
inactive: Potency [1]

CC(C)=CCNc1ncnc2c1ncn2[C@@H]1O[C@H](CO)[C@@H](O)[C@H]1O
inactive: Potency [1]

COc1ccc(/C=C/C(=O)c2ccc(OC)cc2OC)cc1
inactive: Potency [1] | Potency [2] | Potency [3]

O=C(O)C(Cc1cc(I)c(O)c(I)c1)c1ccccc1 (stereo not given)
inactive: Potency [1]

O=C(Nc1ncc([N+](=O)[O-])s1)c1cccs1
inactive: Potency [1] | Potency [2] | Potency [3]

Oc1c(Cl)cc(Cl)cc1Sc1cc(Cl)cc(Cl)c1O
inactive: Potency [1] | Potency [2]

COCCOC(=O)C1=C(C)NC(C)=C(C(=O)OC/C=C/c2ccccc2)C1c1cccc([N+](=O)[O-])c1 (stereo not given)
inactive: Potency [1] | Potency [2] | Potency [3]

CCOc1ccc(Cc2nccc3cc(OCC)c(OCC)cc23)cc1OCC
inactive: Potency [1] | Potency [2] | Potency [3]

CCCCOc1cc(C(=O)NCCN(CC)CC)c2ccccc2n1
inactive: Potency [1] | Potency [2]

OC[C@H]1O[C@@H](n2cnc3c(=S)nc[nH]c32)[C@H](O)[C@@H]1O
inactive: Potency [1]

Nc1nc2ccccc2n1Cc1ccc(F)cc1
inactive: Potency [1] | Potency [2]

CCOC(=O)C(C)(C)Oc1ccc(Cl)cc1
inactive: Potency [1] | Potency [2] | Potency [3] | Potency [4]

CC(C(O)c1ccccc1)N(C)CCOC(c1ccccc1)c1ccccc1 (stereo not given)
inactive: Potency [1]

COC(=O)Nc1nc2ccc(Sc3ccccc3)cc2[nH]1
inactive: Potency [1]
active: Potency [2] 5440 nM | Potency [3] 5440 nM

N[C@H]1CN(c2c(F)cc3c(=O)c(C(=O)O)cn(C4C[C@@H]4F)c3c2Cl)CC12CC2 (stereo not given in full)
inactive: Potency [1] | Potency [2] | Potency [3] | Potency [4]

C[C@@H](C1=C(CCN(C)C)Cc2ccccc21)c1ccccn1
inactive: Potency [1] | Potency [2]

Cc1c(C(=O)NN2CCCCC2)nn(-c2ccc(Cl)cc2Cl)c1-c1ccc(Cl)cc1
inactive: Potency [1] | Potency [2] | Potency [3]

CC(=O)Oc1ccc(C2(c3ccc(OC(C)=O)cc3)Oc3ccccc3NC2=O)cc1
inactive: Potency [1]

CCCCc1ccc2nc(NC(=O)OC)[nH]c2c1
inactive: Potency [1]
active: Potency [2] 68.5 nM | Potency [3] 38.5 nM

C[C@@H]1CCN(C(=O)[C@H](CCCN=C(N)N)NS(=O)(=O)c2cccc3c2NC[C@H](C)C3)[C@@H](C(=O)O)C1
inactive: Potency [1] | Potency [2] | Potency [3] | Potency [4]

COc1ccc([C@@H]2Sc3ccccc3NC(=O)[C@@H]2O)cc1
inactive: Potency [1]

CCOC(=O)C1=C(C)NC(C)=C(C(=O)OCC)C1c1ccccc1/C=C/C(=O)OC(C)(C)C
inactive: Potency [1] | Potency [2] | Potency [3]

CCN(CC)CCNc1ccc(CO)c2sc3ccccc3c(=O)c12
inactive: Potency [1]

CCNC(=O)N1CCN(CCCC(c2ccc(F)cc2)c2ccc(F)cc2)CC1
inactive: Potency [1] | Potency [2] | Potency [3]

COC(=O)C1=C(C)NC(C)=C(C(=O)OC(C)(C)CN(C)CCC(c2ccccc2)c2ccccc2)C1c1cccc([N+](=O)[O-])c1 (stereo not given)
inactive: Potency [1] | Potency [2] | Potency [3]

CC(=C(CCOC(=O)C(C)C)SSC(CCOC(=O)C(C)C)=C(C)N(C=O)Cc1cnc(C)nc1N)N(C=O)Cc1cnc(C)nc1N
inactive: Potency [1] | Potency [2]

CCN(CC)CCCC(C)Nc1c2ccc(Cl)cc2nc2ccc(OC)cc12 (stereo not given)
inactive: Potency [1]

CC(O)Cn1cnc2c1c(=O)n(C)c(=O)n2C (stereo not given)
inactive: Potency [1] | Potency [2] | Potency [3] | Potency [4]

COC(=O)[C@H]1[C@H]2C[C@@H]3c4[nH]c5cc(OC)ccc5c4CCN3C[C@H]2C[C@@H](OC(=O)/C=C/c2ccc(O)c(OC)c2)[C@@H]1OC
inactive: Potency [1]

Cc1nc2n(c(=O)c1CCN1CCC(C(=O)c3ccc(F)cc3)CC1)CCS2
inactive: Potency [1] | Potency [2] | Potency [3]

CN1CCCC(CC2c3ccccc3Sc3ccccc32)C1 (stereo not given)
inactive: Potency [1]

CCCc1ncc(C[n+]2ccccc2C)c(N)n1
inactive: Potency [1] | Potency [2] | Potency [3] | Potency [4]

c1ccc(-c2ccc(C(c3ccccc3)n3ccnc3)cc2)cc1 (stereo not given)
inactive: Potency [1] | Potency [2] | Potency [3]

CCN(CC)CCOc1ccc2c(c1)C(=O)c1cc(OCCN(CC)CC)ccc1-2
inactive: Potency [1]

C=CCNc1nc(NCC=C)nc(N2CCN(C(c3ccc(F)cc3)c3ccc(F)cc3)CC2)n1
inactive: Potency [1] | Potency [2] | Potency [3]

CN1CCN(C2=Nc3ccccc3Sc3ccc(Cl)cc32)CC1
inactive: Potency [1] | Potency [2] | Potency [3] | Potency [4]

CC(=O)[C@H]1CC[C@H]2[C@@H]3CC=C4C[C@@H](O)CC[C@]4(C)[C@H]3CC[C@]12C
inactive: Potency [1] | Potency [2] | Potency [3] | Potency [4]

CC(=O)OC[C@H]1O[C@@](COC(C)=O)(O[C@H]2O[C@H](COC(C)=O)[C@@H](OC(C)=O)[C@H](OC(C)=O)[C@H]2OC(C)=O)[C@@H](OC(C)=O)[C@@H]1OC(C)=O
inactive: Potency [1] | Potency [2] | Potency [3] | Potency [4]

C#C[C@]1(OC(C)=O)CC[C@H]2[C@@H]3CCC4=C[C@@H](OC(C)=O)CC[C@@H]4[C@H]3CC[C@@]21C
inactive: Potency [1] | Potency [2] | Potency [3] | Potency [4]

NC1=NCC2c3ccccc3Cc3ccccc3N12 (stereo not given)
inactive: Potency [1] | Potency [2] | Potency [3] | Potency [4]

CCn1ccnc1CC1COc2ccccc2O1 (stereo not given)
inactive: Potency [1] | Potency [2] | Potency [3] | Potency [4]

CC(=O)OC/C=C(C)/C=C/C=C(C)/C=C/C1=C(C)CCCC1(C)C
inactive: Potency [1] | Potency [2] | Potency [3] | Potency [4]

CC(C)COCC(CN(Cc1ccccc1)c1ccccc1)N1CCCC1 (stereo not given)
inactive: Potency [1] | Potency [2] | Potency [3] | Potency [4]

CCOC(=O)C(=O)c1csc(NC=O)n1
inactive: Potency [1] | Potency [2] | Potency [3] | Potency [4]

CN(C)CCCOC1(Cc2ccccc2)CCCCCC1
inactive: Potency [1] | Potency [2] | Potency [3] | Potency [4]

Cn1c(=O)c2c(ncn2CC2OCCO2)n(C)c1=O
inactive: Potency [1] | Potency [2] | Potency [3] | Potency [4]

C#C[C@]1(O)CC[C@H]2[C@@H]3[C@H](C)CC4=C(CCC(=O)C4)[C@H]3CC[C@@]21C
inactive: Potency [1] | Potency [2] | Potency [3] | Potency [4]

Cc1cc2c(OCC(CNC(C)(C)C)OC(=O)c3ccccc3)cccc2[nH]1 (stereo not given)
inactive: Potency [1] | Potency [2] | Potency [3] | Potency [4]

CC(C(=O)O)c1ccc2c(c1)Cc1cccnc1O2 (stereo not given)
inactive: Potency [1] | Potency [2] | Potency [3] | Potency [4]

OCC(CO)N[C@H]1C[C@](O)(CO)[C@@H](O)[C@H](O)[C@H]1O
inactive: Potency [1] | Potency [2] | Potency [3] | Potency [4]

CCN[C@@H]1C[C@H](N)[C@@H](OC2OC(CN)=CCC2N)[C@H](O)[C@H]1O[C@H]1OC[C@](C)(O)[C@H](NC)[C@H]1O (stereo not given in full)
inactive: activity change, negative = inhibition [1] -2.08% [at 0.757 µM] | activity change, negative = reduced viability [2] -5.5% [at 0.757 µM] | activity change, negative = lower viability [3] 0.253% [at 0.757 µM] | activity change, negative = inhibition [4] 10% [at 0.757 µM]

O=C(NC1CCN(CCc2c[nH]c3ccccc23)CC1)c1ccccc1
inactive: Potency [1] | Potency [2] | Potency [3] | Potency [4]

O=C(NN1CCCC1)NS(=O)(=O)c1ccc(Cl)cc1
inactive: Potency [1] | Potency [2] | Potency [3] | Potency [4]

Cc1[nH]c(=O)c(C#N)cc1-c1ccc2nccn2c1
inactive: Potency [1] | Potency [2] | Potency [3] | Potency [4]

CC(=O)Oc1ccc(C(c2ccc(OC(C)=O)cc2)c2ccccn2)cc1
inactive: Potency [1] | Potency [2] | Potency [3] | Potency [4]

CCC(=O)Nc1ccc(O)cc1
inactive: Potency [1] | Potency [2] | Potency [3] | Potency [4]

CN(C)CCN(Cc1cccs1)c1ccccn1
inactive: Potency [1] | Potency [2] | Potency [3] | Potency [4]

Cc1cccc(OCC(O)CNC(C)(C)C)c1C (stereo not given)
inactive: Potency [1] | Potency [2] | Potency [3] | Potency [4]

CNC[C@H](O)c1ccc(O)c(O)c1
inactive: Potency [1] | Potency [2] | Potency [3] | Potency [4]

CN(C)CCN(Cc1ccccc1)c1ccccn1
inactive: Potency [1] | Potency [2] | Potency [3] | Potency [4]

NS(=O)(=O)c1cc2c(cc1Cl)NC(C1CC3C=CC1C3)NS2(=O)=O (stereo not given)
inactive: Potency [1] | Potency [2] | Potency [3] | Potency [4]

CC[N+](CC)(CC)CCOC(=O)C(C1CCCC1)C1CCCC1
inactive: Potency [1] | Potency [2] | Potency [3] | Potency [4]

COc1ccc2cc(C=O)ccc2c1
inactive: Potency [1] | Potency [2] | Potency [3] | Potency [4]

CC(COc1ccccc1)NC(C)C(O)c1ccc(O)cc1 (stereo not given)
inactive: Potency [1] | Potency [2] | Potency [3] | Potency [4]

C=C(C)C(=O)OCC(O)CO (stereo not given)
inactive: Potency [1] | Potency [2] | Potency [3] | Potency [4]

CC(NC(CCc1ccccc1)C(=O)O)C(=O)N1C(=O)N(C)CC1C(=O)O (stereo not given)
inactive: Potency [1] | Potency [2] | Potency [3] | Potency [4]

NS(=O)(=O)c1cc2c(cc1Cl)CN(C1CCCCC1)C2=O
inactive: Potency [1] | Potency [2] | Potency [3] | Potency [4]

CN1CCN(C2=Nc3cc(F)ccc3Cc3ccccc32)CC1
inactive: Potency [1] | Potency [2] | Potency [3] | Potency [4]

CCOCCOC(=O)/C=C/c1ccc(OC)cc1
inactive: Potency [1] | Potency [2] | Potency [3] | Potency [4]

C[C@H]1COc2c(C3(N)CC3)c(F)cc3c(=O)c(C(=O)O)cn1c23
inactive: Potency [1] | Potency [2] | Potency [3] | Potency [4]

CC(=O)c1ccc2c(c1)N(CCCN1CCC(CCO)CC1)c1ccccc1S2
inactive: Potency [1] | Potency [2] | Potency [3] | Potency [4]

O=C(O)CCNC(=O)c1ccccc1
inactive: Potency [1] | Potency [2] | Potency [3] | Potency [4]

O=C1CC2(CCCC2)CC(=O)N1CCNCC1COc2ccccc2O1 (stereo not given)
inactive: Potency [1] | Potency [2] | Potency [3] | Potency [4]

CSc1ccc2c(c1)C(N1CCN(C)CC1)Cc1ccccc1S2 (stereo not given)
inactive: Potency [1] | Potency [2] | Potency [3] | Potency [4]
